Experimental data published in ChEMBL document CHEMBL3433997, “St. Jude Leishmania screening dataset” (2016).
Values joined by “and” are separate entries in the source; they are usually repeats but may differ in a detail not shown here. Equal entries are not always repeated.

Experiments:
Format in all cases: functional
[1] = target: Solute carrier family 2, facilitated glucose transporter member 1 (Homo sapiens) (UniProt P11166); experiment: ST_JUDE_LEISH: Cytotoxicity at 2uM final concentration against transgenic Leishmania Mexicana promastigotes LmGLUT1 that are glucose transport deficient and complemented with the human glucose transporter GLUT1. Activity is measured by DNA content using SYBR green in vitro
Chain of Solute carrier family 2, facilitated glucose transporter member 1 (Homo sapiens) (P11166 whole entry): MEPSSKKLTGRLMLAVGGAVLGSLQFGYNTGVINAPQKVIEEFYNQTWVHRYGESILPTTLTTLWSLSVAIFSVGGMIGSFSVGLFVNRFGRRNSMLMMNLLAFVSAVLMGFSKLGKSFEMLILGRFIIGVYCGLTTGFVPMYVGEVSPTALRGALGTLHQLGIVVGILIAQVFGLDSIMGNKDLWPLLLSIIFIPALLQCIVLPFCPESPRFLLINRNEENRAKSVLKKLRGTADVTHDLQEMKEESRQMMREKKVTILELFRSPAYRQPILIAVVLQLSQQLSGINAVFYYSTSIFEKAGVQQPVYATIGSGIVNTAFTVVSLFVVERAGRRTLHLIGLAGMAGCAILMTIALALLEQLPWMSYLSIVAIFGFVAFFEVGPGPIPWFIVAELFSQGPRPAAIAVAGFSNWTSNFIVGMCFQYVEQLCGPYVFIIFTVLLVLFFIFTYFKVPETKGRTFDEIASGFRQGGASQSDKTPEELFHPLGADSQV

[2] = target: Hexose transporter 1 (Plasmodium falciparum) (UniProt O97467); experiment: ST_JUDE_LEISH: Cytotoxicity at 2uM final concentration against transgenic Leishmania Mexicana promastigotes LmPfHT that are glucose transport deficient and complemented with the Plasmodium falciparum hexose transporter. Activity is measured by DNA content using SYBR green in vitro
[3] = target: Glucose transporter (Leishmania mexicana) (UniProt O61059); experiment: ST_JUDE_LEISH: Cytotoxicity at 2uM final concentration against transgenic Leishmania Mexicana promastigotes LmGT2 that are glucose transport deficient and complemented with the L. Mexicana glucose transporter 2. Activity is measured by DNA content using SYBR green in vitro

| Structure (SMILES) | inhibition [1] | inhibition [2] | inhibition [3] |
| --- | --- | --- | --- |
| Cc1cccc2c(C3CCN(CC4CCC(NC(=O)/C=C/c5ccc(Cl)c(Cl)c5)CC4)CC3)c[nH]c12 (stereo not given) | 10.9% | 9.79% | 8.09% |
| N[C@@H](CCN1CCC(c2cccc(O)c2)CC1)Cc1ccc(F)c(F)c1 | 3.74% | 2.04% | 0.73% |
| O=C(/C=C/c1ccc(Cl)c(Cl)c1)N1CCC(CN2CCC(c3c[nH]c4ccccc34)C(O)C2)CC1 (stereo not given) | 7.48% | 2.3% | 0.72% |
| CC[C@H]1CN2CC[C@H]1C[C@H]2[C@H](O)c1cc(-c2cccc(F)c2)nc2ccc(OC)cc12 | 8.98% | 7.25% | 5.44% |
| COc1ccc(CCNCc2ccc3nc(N)cc(C)c3c2)cc1 | -3.73% | -2.84% | -2.66% |
| CC1(CCCCN2CC=C(c3c[nH]c4ccccc34)CC2)C(=O)Nc2ccccc21 (stereo not given) | 0.6% | -0.08% | 2.1% |
| O=C(/C=C/c1cccc2ccccc12)NC1CCC(CN2CCC(c3c[nH]c4ccccc34)CC2)CC1 (stereo not given) | 1.25% and 2.48% | 0.21% and 2.66% | -2.33% and 1.25% |
| O=C(/C=C/c1ccc(Cl)c(Cl)c1)NCCCCCN1C2CCC1CC(c1c[nH]c3ccc(O)cc13)C2 (stereo not given) | 0.54% and -0.84% | 2.4% and -2.77% | -3.07% and -2.2% |
| CC[C@H]1CN2CC[C@H]1C[C@H]2[C@H](OC(=O)c1ccccc1)c1cc(C#N)nc2ccc(OC)cc12 | 1.81% | -0.58% | 0.6% |
| CNC(=O)c1ccc2[nH]cc(C3CCN(CC4CCC(NC(=O)/C=C/c5ccc(Cl)c(Cl)c5)CC4)CC3)c2c1 (stereo not given) | 9.29% | 7.99% | 4.82% |
| CCCCC1(NC(=O)[C@H](CC(C)C)Nc2ccc(C#N)c3ccccc23)CCCCC1 | 1.12% | 4.9% | 2.56% |
| CN(C)c1cccc(NC(=O)N[C@H]2N=C(c3ccccc3)c3ccccc3N(CC(=O)N3CCCC3)C2=O)c1 | 2.85% | 2.62% | 2.53% |
| CCCCCCC(C)(C)c1cc(O)c2c3c(c(=O)oc2c1)CCN(Cc1ccccc1)C3 | 3.18% | 4.84% | 8.58% |
| Cc1cc(O)cc2c(C3CCN(CC4CCC(NC(=O)/C=C/c5ccccc5Cl)CC4)CC3)c[nH]c12 (stereo not given) | 4.47% | 4.35% | 3.52% |
| Cc1ccc(C)c(C=CC(=O)NC2CCC(CN3CCC(c4c[nH]c5ccccc45)CC3)CC2)c1 (stereo not given) | 1.09% and 15% | 1.99% and 11.5% | 1.04% and 10.2% |
| O=C(/C=C/c1ccc([N+](=O)[O-])cc1)NC1CCC(CN2CCC(c3c[nH]c4ccccc34)CC2)CC1 (stereo not given) | 2.8% and -1.4% | 1.89% and -2.18% | 0.45% |
| CCCCCCC(C)(C)c1cc(O)c2c(c1)OC(C)(C)c1ccncc1-2 | 1.05% | 0.83% | 3.15% |
| Cc1[nH]c2cc(Cl)ccc2c1C1=CCN(CCN2CCOc3c(Br)cccc3C2=O)CC1 | 5.36% | 5.27% | 6.71% |
| O=C(/C=C/c1ccc(Cl)c(Cl)c1)N1CCC(CN2CCC(c3c(-c4ccccc4)[nH]c4ccccc34)CC2)CC1 | -1.32% | 1.74% | 0.62% |
| CCCCCc1cc(O)c2c(c1)OC(C)(C)CC2C1=CCN(Cc2cnc3ccccc3c2)CC1 (stereo not given) | 1.53% | 1.25% | 0.64% |
| COc1cc(C(=O)NC2CCC(CN3CCC(c4c[nH]c5ccccc45)CC3)CC2)cc(Cl)n1 (stereo not given) | 1.3% | -0.71% | 2.31% |
| COC(=O)c1ccc(CC(C)NCC(O)c2cccc(SC(F)(F)F)c2)cc1 (stereo not given) | 2.85% | 4.05% | 4.01% |
| COc1ccc(CC(C)NCC(O)c2cccc(Br)c2)cc1 (stereo not given) | 10.3% | 8.65% | 9.13% |
| O=C(NCCC1CCN(CCc2c[nH]c3ccccc23)CC1)Nc1ccc(Cl)c(Cl)c1 | 3.67% | 2.49% | 3% |

| Structure (SMILES) | inhibition [1] | inhibition [2] | inhibition [3] |
| --- | --- | --- | --- |
| Cc1cc(NC(=O)[C@@H](Nc2ccc(C#N)c3ccccc23)C2CCCCC2)ccc1F | -1.97% | -0.16% | -0.25% |
| CCCCCCCc1cc(O)c2c(c1)OC(C)(C)c1ccncc1-2 | 1.49% | 2.54% | 1.72% |
| S=C(NCCc1ccc(Cl)cc1)NC1CCC(CN2CCC(c3c[nH]c4ccccc34)CC2)CC1 (stereo not given) | 2.11% and -0.48% | 0.01% and 3.61% | -2.05% and -1.85% |
| O=C(Nc1cc(C(F)(F)F)cc(C(F)(F)F)c1)NC1CCC(CN2CCC(c3c[nH]c4ccccc34)CC2)CC1 (stereo not given) | -2.79% and 4.32% | -1.6% and 4.26% | -0.26% and 2.03% |
| O=P(O)(O)Oc1c(Br)cc(Br)cc1-c1cc(Br)cc(Br)c1O | 0.02% | 1.27% | 0.55% |
| O=C(Nc1ccc(CN2CCC(c3c[nH]c4ccc(O)cc34)CC2)cc1)c1ccc(-c2ccccc2)cc1 | 5.73% | 3.85% | 5.18% |
| Cc1ccc(CC(C)NC[C@H](O)c2cccc(Cl)c2)cc1 (stereo not given in full) | 1.71% and 1.19% | 0.19% and 1.01% | 1.47% and 1.06% |
| CC[C@H]1CN2CC[C@@H]1C[C@@H]2[C@@H](O)c1cc(-c2ccc(F)cc2)nc2ccc(OC)cc12 | 4.08% | 3.07% | 5.29% |
| CC1(C)N=C(N)N=C(N)N1c1ccc([N+](=O)[O-])cc1 | 9.35% | 8.47% | 7.22% |
| CC[C@H]1CN2CC[C@@H]1C[C@H]2[C@H](O)c1cc(-c2ccc(Cl)c(Cl)c2)nc2ccc(O)cc12 | -0.36% | -1.15% | -0.47% |
| CN(Cc1ccccc1)C1CCN(CCc2c[nH]c3ccc(F)cc23)CC1 | 6.41% | 5.56% | 7.12% |
| O=C(/C=C/c1ccc(C(F)(F)F)cc1)NC1CCC(CN2CCC(c3c[nH]c4ccccc34)CC2)CC1 (stereo not given) | 5.55% and -0.04% | 5.47% and -0.38% | 0.63% and -2.05% |
| Cc1ccc2c(C3=CCN(CCCCC4(C)C(=O)Nc5ccccc54)CC3)c(C)[nH]c2c1 (stereo not given) | 0.29% | 0.34% | -0.56% |
| COCCNCc1ccc(-c2ccc(CN(C(=O)NC3CCCCC3)C3CCN(Cc4ccccc4)CC3)cc2)cc1 | 2.65% | 2% | -1.48% |
| O=C(/C=C/c1ccc(Cl)c(Cl)c1)NCc1ccc(CN2CCC(c3c[nH]c4ccccc34)CC2)cc1 | 2.64% | 2.44% | 0.41% |
| COc1ccc(CC(C)NCC(O)c2cccc(C(F)(F)F)c2)cc1 (stereo not given) | 9.76% | 8.74% | 8.93% |
| O=C(/C=C/c1ccc(Cl)c(Cl)c1)NCCC1CCC(N2CCC(c3c[nH]c4ccc(O)cc34)CC2)CC1 (stereo not given) | 0.48% | 3.87% | 1.36% |
| C=C[C@H]1CN2CC[C@H]1C[C@H]2[C@H](O)c1ccnc2ccccc12 | 0.68% | 1.87% | 1.5% |
| CN1CC=C(C=Cc2c[nH]c3ccccc23)CC1 | 0.96% | 2.14% | 3.25% |
| COc1ccc(C[C@H]2NC[C@H](O)[C@H]2OC(C)=O)cc1 | 105% | 103% | 92.1% |
| CCC1(C)N=C(N)N=C(N)N1c1ccc(Cl)cc1 (stereo not given) | 3.87% | -0.9% | 2.79% |
| CC[C@H]1CN2CC[C@H]1C[C@H]2[C@H](O)c1cc(Cl)nc2ccc(OC)cc12 | 2.23% | 1.71% | 1.61% |
| COc1coc(C(=O)NC2CCN(CC3(c4ccc(Cl)cc4)CCC3)CC2)c1OC | 4.7% | 4.52% | 2.81% |
| O=C(CCC(=O)c1ccc2c3c(cccc13)CC2)NC1CCC(CN2CCC(c3c[nH]c4ccccc34)CC2)CC1 (stereo not given) | 3.08% | 3.49% | 4.96% |

| Structure (SMILES) | inhibition [1] | inhibition [2] | inhibition [3] |
| --- | --- | --- | --- |
| Cc1cc(N)nc2ccc(CNCCc3ccccc3Br)cc12 | 1.91% | 1.25% | 1.79% |
| Oc1ccc(CN2CCN(CCOC(c3ccccc3)c3ccccc3)CC2)cc1Cl | 0.53% | 3.98% | -1.69% |
| CCCc1ccc2c(c1O)CCC(N(CCC)CCC)C2 (stereo not given) | 2.32% | 2.51% | 2.48% |
| CC[C@H]1CN2CC[C@@H]1C[C@H]2[C@H](O)c1cc(-c2c(C)noc2C)nc2ccc(OC)cc12 | 3.43% | 4.92% | 6.01% |
| O=C(CNC1CCCCC1)c1ccc(O)c(O)c1 | 75.2% | 87.1% | 77.4% |
| CC(C)C[C@H](Nc1ccc(C#N)c2ccccc12)C(=O)N[C@@H]1CCCc2ccccc21 | 3.96% | 1.88% | 1.15% |
| CN1CC=C(c2c[nH]c3ccc(Oc4ccccc4)cc23)CC1 | 0.93% | 6.03% | 3.03% |
| CCCCc1ccc2[nH]cc(C3=CCN(C)CC3)c2c1Br | 0.79% | -0.14% | 2.44% |
| Oc1ccc2[nH]cc(C3=CCN(CCc4ccccc4)CC3)c2c1 | 15.8% | 18.1% | 13.4% |
| CN(c1cc(NC(=O)c2ccc(F)cc2)ccn1)C1CCN(Cc2cccc(O)c2)CC1 | 2.68% | 4.98% | 6.32% |
| O=C(/C=C/c1ccc(Cl)c(Cl)c1)Nc1cccc(CN2CCC(c3c[nH]c4ccc(O)cc34)CC2)c1 | 0.9% | 1.55% | -0.7% |
| CNCCN(C)C(=O)Oc1c(Br)c(C)nc(C)c1-c1ccc(Oc2ccc(OC(F)(F)F)cc2)cc1 | 2.73% | 3.16% | 5.59% |
| CC(C)CNCc1cccc(-c2cccc(CN(C(=O)NC3CCCCC3)C3CCN(Cc4ccccc4)CC3)c2)c1 | 8.3% | 4.64% | 5.98% |
| COC(=O)c1ccc(CC(C)NCC(O)c2cccc(C(F)(F)F)c2)cc1C (stereo not given) | 0.54% | 1.8% | 0.87% |
| CN(C(=O)OCc1ccccc1)C1CCC(CCN2CCC3(CC2)C(=O)NCN3c2cccc(C(F)(F)F)c2)(c2ccccc2)CC1 (stereo not given) | 2.48% | 1.12% | 2.55% |
| Cn1cc(CN2CCC(CCOC(c3ccccc3)c3ccccc3)CC2)cn1 | 12.3% | 9.95% | 5.33% |
| Cc1cc(N(C)C2CCN(C)CC2)nc(Nc2ccc(Br)cc2)n1 | 3.64% | 6.94% | 1.93% |
| O=C(Cc1c(-c2ccccc2)[nH]c2ccccc12)NC1CCC(CN2CCC(c3c[nH]c4ccccc34)CC2)CC1 (stereo not given) | 4.32% | 4% | 2.03% |
| CC[C@H]1CN2CC[C@@H]1C[C@H]2[C@H](O)c1cc(N2CCC(N3CCCCC3)CC2)nc2ccc(OC)cc12 | 1.26% | 4.69% | -0.04% |
| S=C(Nc1ccccc1Cl)NC1CCC(CN2CCC(c3c[nH]c4ccccc34)CC2)CC1 (stereo not given) | 5.7% | 8.06% | 3.34% |
| O=C(/C=C/c1ccc(Cl)c(Cl)c1)N1CCC(CN2CCC(c3c[nH]c4cc5c(cc34)OCO5)CC2)CC1 | 5.54% | 4.93% | 3.71% |
| O=C(/C=C/c1ccc(Cl)c(Cl)c1)Nc1cccc(CN2CCC(c3c[nH]c4ccccc34)CC2)c1 | 8.01% | 6.99% | 5.33% |
